Data taken from the supplement of paper PMC6992640.
± gives the standard deviation of the averaged measurements.

Experiments:
Test in all cases: cell viability (% of vehicle); higher = less cytotoxic
Settings in all cases: 10 µM; 72 h
HCI01 = system: HCI01 (cells of a triple-negative basal-like breast cancer xenograft)
HCI03 = system: HCI03 (cells of an ER-positive luminal breast cancer xenograft)
HCI09 = system: HCI09 (cells of a triple-negative luminal androgen receptor type breast cancer xenograft)
HCI11 = system: HCI11 (cells of an ER-positive luminal breast cancer xenograft)
HCI13 = system: HCI13 (cells of an ER-positive luminal breast cancer xenograft)
HCI16 = system: HCI16 (cells of a triple-negative basal-like breast cancer xenograft)
UCD52 = system: UCD52 (cells of a triple-negative basal-like breast cancer xenograft)
WHIM2 = system: WHIM2 (cells of a triple-negative basal-like breast cancer xenograft)
WHIM30 = system: WHIM30 (cells of a triple-negative basal-like breast cancer xenograft)
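Note: PDX cells carrying CMV promoter-driven luciferase, viability read as total photon flux per second by IVIS imaging following D-luciferin, vehicle control 0.1% DMSO.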

Row | Compound | cell viability (HCI01) | cell viability (HCI03) | cell viability (HCI09) | cell viability (HCI11) | cell viability (HCI13) | cell viability (HCI16) | cell viability (UCD52) | cell viability (WHIM2) | cell viability (WHIM30)
1 | CC(=O)NCC1CN(c2ccc(N3CCOCC3)c(F)c2)C(=O)O1 (stereo not drawn) [Linezolid] | 99.5 ± 2.9 | 108 | 93.8 ± 5.2 | 103 | 98.1 ± 3 | 110 | 81 ± 12 | 80.7 ± 1.3 | 137 ± 14
2 | Cc1ccc(S(=O)(=O)NC(=O)NN2CC3CCCC3C2)cc1 (stereo not drawn) [Gliclazide] | 93.2 ± 72 | 143 | 90.8 ± 21 | 90.2 | 105 ± 4.1 | 122 | 95.6 ± 12 | 125 ± 8.1 | 125 ± 9.6
3 | CN1CCCC[C@H]1CCN1c2ccccc2Sc2ccc(S(C)=O)cc21.O=S(=O)(O)c1ccccc1 (stereo partly drawn) [Mesoridazine Besylate] | 115 ± 9.3 | 77.9 | 132 ± 60 | 98.2 | 122 ± 10 | 106 | 95.9 ± 8.8 | 85.8 ± 21 | 103 ± 7.5
4 | C=CC(=O)N1CCCC(n2nc(-c3ccc(Oc4ccccc4)cc3)c3c(N)ncnc32)C1 (stereo not drawn) | 80.2 ± 24 | 69 | 56.2 ± 21 | 83.8 | 87.9 ± 8.6 | 55.6 | 76.7 ± 4.3 | 70.4 ± 7.2 | 103 ± 9.7
5 | CC#CC1(O)CCC2C3CCC4=CC(=O)CCC4=C3C(c3ccc(N(C)C)cc3)CC21C (stereo not drawn) [Mifepristone] | 113 ± 13 | 99.2 | 72.6 ± 18 | 73.5 | 47.5 ± 0.63 | 89.3 | 73.3 ± 6.9 | 89.7 ± 2.1 | 93.3 ± 3
6 | COc1ccc(O)cc1 [Mequinol] | 91 ± 10 | 108 | 101 ± 13 | 70.4 | 124 ± 32 | 118 | 71 ± 7.1 | 96.5 ± 20 | 100 ± 2.8
7 | CC(=O)OCC[N+](C)(C)C.[Cl-] [Acetylcholine Chloride] | 104 ± 23 | 85.8 | 95.1 ± 7.5 | 87.1 | 101 ± 9.6 | 97.8 | 69.3 ± 1.8 | 96.7 ± 6.8 | 107 ± 21
8 | COc1ccc(CNc2nc(N3CCCC3CO)ncc2C(=O)NCc2ncccn2)cc1Cl (stereo not drawn) [Avanafil] | 155 ± 7.5 | 117 | 102 ± 23 | 143 | 123 ± 11 | 121 | 104 ± 15 | 130 ± 2.6 | 135 ± 7.5
9 | Cl.O=c1n(CCCN2CCN(c3cccc(Cl)c3)CC2)nc2ccccn12 [Trazodone HCl] | 112 ± 11 | 123 | 95.5 ± 16 | 101 | 104 ± 9.6 | 148 | 89.05 ± 0.23 | 105 ± 23 | 192 ± 16
10 | CCN(Cc1ccncc1)C(=O)C(CO)c1ccccc1 (stereo not drawn) [Tropicamide] | 112 ± 15 | 136 | 106 ± 11 | 101 | 136 ± 23 | 110 | 74.6 ± 14 | 91.4 ± 14 | 98.61 ± 0.95
11 | CN(CC/C=C1C2=CC=CC=C2C=CC3=CC=CC=C3\1)C.Cl [Cyclobenzaprine HCl] | 98.1 ± 17 | 95.1 | 73.5 ± 0.81 | 84.5 | 131 ± 4.4 | 92.3 | 76.4 ± 0.93 | 89.6 ± 14 | 89.9 ± 1.5
12 | O=C1C(=O)c2ccccc2C(O)=C1C1CCC(c2ccc(Cl)cc2)CC1 (stereo not drawn) [Atovaquone] | 81.6 ± 34 | 82.3 | 27.7 ± 4.7 | 54.9 | 50 ± 1.9 | 116 | 78.9 ± 15 | 99.7 ± 8.7 | 72.4 ± 1.9
